Source: the supplement of paper PMC10849652
Of roughly 7,900 targets only a part is listed; those with a hit were picked by preference. About 0.6% of all pairs of compound and target were hits. Unmarked numbers belong to inactive results.

What follows are targets tested with COc1cc2nc(-c3cc(F)ccc3O)nc(N[C@@H]3CNC[C@H]3C(C)(C)O)c2cc1OC (assay: log2 fold change, soluble protein after heating vs DMSO (PISA); higher = thermal stabilisation; K562 cells, 10 uM, 30 min; active = over 0.2 and 3.5 SD of the protein, either way, in both replicates (recomputed)).
Procedure, shortened: (§1)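 K562 cells at 2×10^6 cells/mL were given 10 μM compound for 30 min. Aliquots then went through 3 min of heating across 48°C-58°C, were pooled, and were extracted in PBS with 0.5% NP-40 at 4°C, and the supernatant after 21,000xg for 90 min was quantified by TMTpro 16plex LC-MS/MS with channel sums equalised. Thermal stability relative to control samples, from duplicates, is given as log2 fold change.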

Chain of UniProt Q9BQD3 (Q9BQD3 whole entry, looked up): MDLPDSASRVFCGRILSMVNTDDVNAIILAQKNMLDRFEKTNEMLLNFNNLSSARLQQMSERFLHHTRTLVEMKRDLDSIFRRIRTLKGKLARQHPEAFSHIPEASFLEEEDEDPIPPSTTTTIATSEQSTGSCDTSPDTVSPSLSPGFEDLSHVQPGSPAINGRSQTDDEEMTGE
Chain of UniProt Q8TDD5 (Q8TDD5 whole entry, looked up): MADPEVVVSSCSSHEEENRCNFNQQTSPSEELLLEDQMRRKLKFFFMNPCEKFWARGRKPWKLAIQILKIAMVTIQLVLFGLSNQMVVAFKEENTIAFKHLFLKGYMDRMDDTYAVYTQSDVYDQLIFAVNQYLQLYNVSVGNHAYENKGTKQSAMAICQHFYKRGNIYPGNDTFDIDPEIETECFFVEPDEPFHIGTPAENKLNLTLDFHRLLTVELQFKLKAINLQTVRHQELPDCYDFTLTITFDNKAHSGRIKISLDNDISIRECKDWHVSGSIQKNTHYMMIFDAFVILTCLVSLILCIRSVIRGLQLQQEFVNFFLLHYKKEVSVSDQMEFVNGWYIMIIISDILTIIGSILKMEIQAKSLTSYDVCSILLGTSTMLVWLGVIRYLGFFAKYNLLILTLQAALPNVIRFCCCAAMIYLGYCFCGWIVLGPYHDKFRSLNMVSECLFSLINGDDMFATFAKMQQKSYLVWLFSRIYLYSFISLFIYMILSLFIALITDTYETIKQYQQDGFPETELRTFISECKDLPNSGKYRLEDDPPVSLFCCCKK
Chain of UniProt P27816 (P27816 whole entry, looked up): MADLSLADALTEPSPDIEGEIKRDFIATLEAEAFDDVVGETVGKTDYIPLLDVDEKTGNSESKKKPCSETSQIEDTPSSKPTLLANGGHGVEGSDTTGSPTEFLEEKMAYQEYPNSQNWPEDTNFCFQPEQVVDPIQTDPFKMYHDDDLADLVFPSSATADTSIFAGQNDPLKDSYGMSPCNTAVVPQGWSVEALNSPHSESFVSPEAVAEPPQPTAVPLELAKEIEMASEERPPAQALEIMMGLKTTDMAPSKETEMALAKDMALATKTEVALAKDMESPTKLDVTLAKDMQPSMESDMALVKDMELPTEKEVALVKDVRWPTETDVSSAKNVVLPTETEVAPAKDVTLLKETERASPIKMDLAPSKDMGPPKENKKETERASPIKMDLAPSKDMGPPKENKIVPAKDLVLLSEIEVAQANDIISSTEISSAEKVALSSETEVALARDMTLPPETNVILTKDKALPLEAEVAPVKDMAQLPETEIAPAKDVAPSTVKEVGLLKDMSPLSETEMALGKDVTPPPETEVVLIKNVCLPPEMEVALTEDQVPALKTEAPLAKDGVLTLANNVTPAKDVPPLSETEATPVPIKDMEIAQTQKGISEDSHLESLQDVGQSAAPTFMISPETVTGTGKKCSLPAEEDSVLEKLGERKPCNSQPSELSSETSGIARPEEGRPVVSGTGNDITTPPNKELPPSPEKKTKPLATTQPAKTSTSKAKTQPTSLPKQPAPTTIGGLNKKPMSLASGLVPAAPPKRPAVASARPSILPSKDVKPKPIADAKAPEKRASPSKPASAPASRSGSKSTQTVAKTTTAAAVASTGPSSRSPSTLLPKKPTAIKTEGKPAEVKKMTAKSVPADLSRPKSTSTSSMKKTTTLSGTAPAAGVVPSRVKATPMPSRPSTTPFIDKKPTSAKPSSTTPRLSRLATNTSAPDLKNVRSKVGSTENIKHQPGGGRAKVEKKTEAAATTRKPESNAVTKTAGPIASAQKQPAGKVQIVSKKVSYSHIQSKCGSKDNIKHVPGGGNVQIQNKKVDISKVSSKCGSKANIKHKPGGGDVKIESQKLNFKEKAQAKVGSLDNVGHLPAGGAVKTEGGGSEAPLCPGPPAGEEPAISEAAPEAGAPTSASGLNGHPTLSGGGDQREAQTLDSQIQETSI
Chain of UniProt Q9NX70 (Q9NX70 whole entry, looked up): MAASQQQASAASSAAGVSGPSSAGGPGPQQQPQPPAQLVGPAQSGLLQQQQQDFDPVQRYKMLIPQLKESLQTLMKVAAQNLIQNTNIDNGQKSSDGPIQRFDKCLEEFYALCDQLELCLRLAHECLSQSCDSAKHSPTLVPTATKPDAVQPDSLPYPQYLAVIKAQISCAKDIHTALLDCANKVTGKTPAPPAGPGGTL
Chain of UniProt Q86X29 (Q86X29 whole entry, looked up): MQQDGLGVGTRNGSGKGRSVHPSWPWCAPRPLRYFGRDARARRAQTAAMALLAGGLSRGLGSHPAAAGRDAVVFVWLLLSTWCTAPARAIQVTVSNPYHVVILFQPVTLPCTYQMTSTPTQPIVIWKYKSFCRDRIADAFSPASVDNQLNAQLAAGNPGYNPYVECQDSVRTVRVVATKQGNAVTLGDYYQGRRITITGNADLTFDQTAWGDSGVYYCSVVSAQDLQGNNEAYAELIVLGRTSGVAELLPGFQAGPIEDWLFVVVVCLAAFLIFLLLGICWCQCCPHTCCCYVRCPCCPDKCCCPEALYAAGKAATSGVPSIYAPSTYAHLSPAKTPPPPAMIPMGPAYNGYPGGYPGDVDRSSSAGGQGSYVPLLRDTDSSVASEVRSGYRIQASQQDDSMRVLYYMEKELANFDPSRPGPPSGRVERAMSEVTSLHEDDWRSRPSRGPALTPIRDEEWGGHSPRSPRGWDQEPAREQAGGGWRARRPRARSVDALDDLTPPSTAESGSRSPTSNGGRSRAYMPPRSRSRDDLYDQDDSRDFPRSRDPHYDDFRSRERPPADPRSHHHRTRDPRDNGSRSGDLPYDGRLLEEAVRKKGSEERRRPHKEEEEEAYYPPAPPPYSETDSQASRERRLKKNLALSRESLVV
Chain of UniProt Q9NUN5 (Q9NUN5 whole entry, looked up): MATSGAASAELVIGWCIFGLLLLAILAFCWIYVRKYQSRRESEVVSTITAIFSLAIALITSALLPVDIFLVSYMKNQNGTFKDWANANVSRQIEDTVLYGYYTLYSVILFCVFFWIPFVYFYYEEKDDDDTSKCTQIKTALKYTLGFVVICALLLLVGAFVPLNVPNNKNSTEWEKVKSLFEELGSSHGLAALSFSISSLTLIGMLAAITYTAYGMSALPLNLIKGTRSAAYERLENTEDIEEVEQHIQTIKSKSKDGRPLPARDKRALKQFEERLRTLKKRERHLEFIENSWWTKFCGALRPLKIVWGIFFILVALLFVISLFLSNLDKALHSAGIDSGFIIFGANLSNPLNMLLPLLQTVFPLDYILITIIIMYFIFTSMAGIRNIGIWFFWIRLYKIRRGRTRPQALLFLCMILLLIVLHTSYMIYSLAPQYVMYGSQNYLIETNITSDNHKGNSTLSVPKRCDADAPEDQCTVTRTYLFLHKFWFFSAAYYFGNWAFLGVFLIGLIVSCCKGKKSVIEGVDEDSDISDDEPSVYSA
Chain of UniProt Q9BQK8 (Q9BQK8 whole entry, looked up): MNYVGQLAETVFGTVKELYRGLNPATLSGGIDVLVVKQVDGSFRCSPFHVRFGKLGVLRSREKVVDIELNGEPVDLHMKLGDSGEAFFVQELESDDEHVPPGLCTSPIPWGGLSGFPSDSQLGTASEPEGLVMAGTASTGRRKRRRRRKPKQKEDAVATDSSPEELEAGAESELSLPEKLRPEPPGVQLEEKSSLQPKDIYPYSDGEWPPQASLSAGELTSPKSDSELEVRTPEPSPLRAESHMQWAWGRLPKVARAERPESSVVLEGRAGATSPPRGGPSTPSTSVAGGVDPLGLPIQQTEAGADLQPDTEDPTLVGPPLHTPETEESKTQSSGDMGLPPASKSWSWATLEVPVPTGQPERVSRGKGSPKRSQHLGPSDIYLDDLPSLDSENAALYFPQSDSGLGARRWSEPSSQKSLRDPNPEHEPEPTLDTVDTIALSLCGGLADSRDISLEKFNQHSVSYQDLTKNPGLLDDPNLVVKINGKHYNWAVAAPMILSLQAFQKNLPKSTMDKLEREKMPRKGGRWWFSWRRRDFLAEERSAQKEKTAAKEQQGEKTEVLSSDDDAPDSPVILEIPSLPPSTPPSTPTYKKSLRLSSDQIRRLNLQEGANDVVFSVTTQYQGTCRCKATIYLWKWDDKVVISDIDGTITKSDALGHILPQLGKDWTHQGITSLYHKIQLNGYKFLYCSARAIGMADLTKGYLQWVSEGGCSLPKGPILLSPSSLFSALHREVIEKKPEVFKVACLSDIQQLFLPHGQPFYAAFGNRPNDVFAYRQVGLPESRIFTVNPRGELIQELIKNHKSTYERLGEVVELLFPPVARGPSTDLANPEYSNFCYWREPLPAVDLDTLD
Chain of UniProt Q9NQX7 (Q9NQX7 whole entry, looked up): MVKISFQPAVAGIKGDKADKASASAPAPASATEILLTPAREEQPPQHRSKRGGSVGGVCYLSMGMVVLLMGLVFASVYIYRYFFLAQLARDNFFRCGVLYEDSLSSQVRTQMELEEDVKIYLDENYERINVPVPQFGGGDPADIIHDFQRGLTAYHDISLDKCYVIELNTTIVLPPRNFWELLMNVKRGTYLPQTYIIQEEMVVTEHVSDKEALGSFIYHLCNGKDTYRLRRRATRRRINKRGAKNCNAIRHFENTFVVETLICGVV
Chain of UniProt Q8WYH8 (Q8WYH8 whole entry, looked up): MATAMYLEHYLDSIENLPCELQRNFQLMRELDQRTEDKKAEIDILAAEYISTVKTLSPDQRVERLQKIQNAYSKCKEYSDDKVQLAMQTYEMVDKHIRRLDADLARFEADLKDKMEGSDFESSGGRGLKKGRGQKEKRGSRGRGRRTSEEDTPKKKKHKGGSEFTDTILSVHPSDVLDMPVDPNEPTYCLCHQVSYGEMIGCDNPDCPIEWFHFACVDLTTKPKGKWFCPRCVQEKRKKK
Chain of UniProt P43361 (P43361 whole entry, looked up): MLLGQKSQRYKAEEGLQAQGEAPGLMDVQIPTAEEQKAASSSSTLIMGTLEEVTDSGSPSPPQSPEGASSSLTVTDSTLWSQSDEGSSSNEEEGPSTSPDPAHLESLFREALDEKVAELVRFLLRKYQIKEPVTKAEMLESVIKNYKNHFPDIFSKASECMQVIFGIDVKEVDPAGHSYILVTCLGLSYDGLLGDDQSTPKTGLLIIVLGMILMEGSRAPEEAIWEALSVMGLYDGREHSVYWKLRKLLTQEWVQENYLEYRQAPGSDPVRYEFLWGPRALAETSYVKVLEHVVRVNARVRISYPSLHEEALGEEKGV

Target	log2 fold change
MARCHF3 (UniProt Q86UD3)	0.027
ITM2C (UniProt Q9NQX7)	-0.12
MGRN1 isoform 2 (UniProt O60291)	0.069
ITPRID2 (UniProt P28290)	0.141
MAP4 isoform 5 (UniProt P27816)	-0.033
MAPRE3 isoform 2 (UniProt Q9UPY8)	-0.176
MED29 (UniProt Q9NX70)	-0.77 (active)
KLHL18 (UniProt O94889)	-0.048
MCOLN3 (UniProt Q8TDD5)	0.068
IKZF1 (UniProt R9R4D9)	0.084
MAGED1 isoform 2 (UniProt Q9Y5V3)	-0.058
LMBRD1 (UniProt Q9NUN5)	-0.062
LSR isoform 3 (UniProt Q86X29)	0.041
LPIN3 isoform 2 (UniProt Q9BQK8)	0.111
KIZ (UniProt Q2M2Z5)	-0.064
ING5 (UniProt Q8WYH8)	0.127
MAGEA8 (UniProt P43361)	0.057
IP6K1 (UniProt Q92551)	1.11 (active)
KXD1 (UniProt Q9BQD3)	0.042
MFSD1 isoform 6 (UniProt Q9H3U5)	0.019

Each target was assayed with COc1cc2ncnc(Nc3ccc(F)c(Cl)c3)c2cc1OCCCN1CCOCC1 [gefitinib] in the same assay as above.
Procedure, shortened: as §1

Target	log2 fold change
MARCHF3 (UniProt Q86UD3)	-0.195
ITM2C (UniProt Q9NQX7)	-0.092
MAP4 isoform 5 (UniProt P27816)	-0.005
MAP4K4 isoform 6 (UniProt O95819)	-0.028
MAPRE3 isoform 2 (UniProt Q9UPY8)	-0.02
MED29 (UniProt Q9NX70)	0.058
KLHL18 (UniProt O94889)	0.057
MCOLN3 (UniProt Q8TDD5)	-0.04
LOX (UniProt P28300)	-0.391
KMT2C isoform 3 (UniProt Q8NEZ4)	0.058
MAGED1 isoform 2 (UniProt Q9Y5V3)	0.228
LMBRD1 (UniProt Q9NUN5)	0
LPIN3 isoform 2 (UniProt Q9BQK8)	-0.029
MAGEA8 (UniProt P43361)	-0.069
IKZF1 isoform 2 (UniProt Q13422)	-0.044
MFSD1 isoform 6 (UniProt Q9H3U5)	-0.021

These targets were tested with COc1cccc2cc(-c3nc([C@H]4CC[C@H](C(=O)O)CC4)n4ncnc(N)c34)[nH]c12 in the same assay as above.
Procedure, shortened: as §1

Target	log2 fold change
MAP4 isoform 5 (UniProt P27816)	-0.045
MAP4K4 isoform 6 (UniProt O95819)	-0.179
MED29 (UniProt Q9NX70)	0.115
KLHL18 (UniProt O94889)	0.038
LIN52 (UniProt Q52LA3)	0
MCOLN3 (UniProt Q8TDD5)	-0.035
LOX (UniProt P28300)	0.146
KMT2C isoform 3 (UniProt Q8NEZ4)	-0.027
LEPROT (UniProt O15243)	0.041
LMBRD1 (UniProt Q9NUN5)	0.059
LSR isoform 3 (UniProt Q86X29)	0.033
LPIN3 isoform 2 (UniProt Q9BQK8)	-0.01
LAPTM4B (UniProt Q86VI4)	0.007
KIF1B isoform 3 (UniProt O60333)	-0.037
ING5 (UniProt Q8WYH8)	0.179
IKZF1 isoform 2 (UniProt Q13422)	-0.031
IP6K1 (UniProt Q92551)	0.091
KXD1 (UniProt Q9BQD3)	0.342 (active)
MFSD1 isoform 6 (UniProt Q9H3U5)	0.181

What follows are targets tested with CS(=O)(=O)CCNCc1ccc(-c2ccc3ncnc(Nc4ccc(OCc5cccc(F)c5)c(Cl)c4)c3c2)o1 [lapatinib] in the same assay as above.
Procedure, shortened: as §1

Target	log2 fold change
MARCHF3 (UniProt Q86UD3)	-0.033
ITM2C (UniProt Q9NQX7)	-0.045
MGRN1 isoform 2 (UniProt O60291)	-0.238
ITPRID2 (UniProt P28290)	-0.141
MAP4 isoform 5 (UniProt P27816)	0.036
MAPRE3 isoform 2 (UniProt Q9UPY8)	-0.265
MED29 (UniProt Q9NX70)	-0.028
KLHL18 (UniProt O94889)	0.071
MCOLN3 (UniProt Q8TDD5)	-0.02
IKZF1 (UniProt R9R4D9)	0.037
MAGED1 isoform 2 (UniProt Q9Y5V3)	0.034
LMBRD1 (UniProt Q9NUN5)	-0.026
LSR isoform 3 (UniProt Q86X29)	0.073
LPIN3 isoform 2 (UniProt Q9BQK8)	0.022
KIZ (UniProt Q2M2Z5)	0.066
ING5 (UniProt Q8WYH8)	-0.128
MAGEA8 (UniProt P43361)	-0.032
IP6K1 (UniProt Q92551)	0.128
KXD1 (UniProt Q9BQD3)	-0.054
MFSD1 isoform 6 (UniProt Q9H3U5)	-0.026
